Experimental data as given in PubChem BioAssay AID720513 (Broad Institute, 2013).
In all, about 2,100 compounds went through this assay and about 480 (23%) were called active. Not shown: some 5% with an inconclusive outcome.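 Rule for the calls: active = fitted curve reaches 40% activation at or below the top valid concentration, in every replicate test; inconclusive = replicate tests disagree on the call; inactive = the rest, including activity in the opposite direction.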 A selection follows. Results with a measured potency or affinity are listed apart.

Test: activators raising PGC1a acetylation in cells, dose response, cell-based, cherry-picked samples, set 6 (AID 720513);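 note: cells made to overexpress flag tagged PGC1a plus GCN5 acetyltransferase by viral infection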
Conditions: U2OS PGC1a acetylation AlphaLISA, overnight, 0 = neutral, -100 = inhibitor control; series mostly up to 19.5 µM; activation (acetylation increase): at the top concentration

Activation (acetylation increase), inactive:
O=C(Nc1nc(-c2ccc3ccccc3c2)cs1)c1ccc(N2C(=O)CCC2=O)cc1 -4.2%
Cc1ccc(CC(=O)Nc2nccs2)cc1 11.1%
C[C@H]1CN([C@@H](C)CO)C(=O)c2cc(NC(=O)Nc3cccc4ccccc34)ccc2O[C@H]1CN(C)S(=O)(=O)c1ccc(Cl)cc1 -6.46% [at 21 µM]
N#C[C@H]1[C@H](c2ccc(C#CC3CCCC3)cc2)[C@H](CO)N1C(=O)Cc1ccccn1 -55.6%
N#C[C@@H]1[C@@H](c2ccc(-c3ccccc3)cc2)[C@@H](CO)N1C(=O)Cc1ccncc1 -41%
C[C@H](CO)N1C[C@H](C)[C@H](CN(C)C(=O)NC2CCCCC2)Oc2cc(C#Cc3cccc(F)c3)ccc2S1(=O)=O -84.8%
CS(=O)(=O)c1sc2nc(-c3cccs3)cc(-c3ccccc3)c2c1N 36.2%
COc1ccc(C(=O)Nc2cccc(S(C)(=O)=O)c2)cc1OC 14.5%
COc1ccc(NC(=O)c2ccc3c(c2)OCO3)cc1Cl -10.9%
C[C@@H]1CN([C@@H](C)CO)C(=O)c2cc(C#CCN(C)C)cnc2O[C@H]1CN(C)Cc1ccc(F)cc1 22% [at 21 µM]
Fc1cccc(CN2C[C@@H]3N[C@H](C2)C3c2ccc(/C=C/c3ccccc3)cc2)c1 (some centres undefined) -94.1%
CCOC(=O)c1oc2nc3c(cc2c1N)COC(C)(C)C3 36.1%
C[C@H]1CN([C@@H](C)CO)C(=O)c2cc(C#CC(C)(C)O)cnc2O[C@@H]1CN(C)C(=O)C1CCC1 4.88%
CC1CCCCN1C(=O)CN(C)S(=O)(=O)c1cccc2nsnc12 (centres undefined) -12%
O=C(Nc1ccc(F)cc1)C1CCCN1S(=O)(=O)c1cccc2nsnc12 (centres undefined) 2.69%
O=c1c2c3c(sc2n2cnnc2n1Cc1ccccc1)CN(Cc1ccccc1)CC3 29.5%
COC(=O)c1[nH]c2ccc(F)cc2c1NS(=O)(=O)c1ccc(OC)cc1OC -6.12%
O=C(C[C@H]1CC[C@@H](NC(=O)c2ccccc2)[C@H](CO)O1)Nc1ccc(-c2ccccc2)cc1 -60.5%
COc1ccc(CCN2C(=O)N(c3ccc(OC)cc3)C(=O)C2CC(=O)Nc2ccccc2)cc1 (centres undefined) 0.037%
CC(=O)c1ccc(N2CCN(C(=O)c3ccc4nc[nH]c4c3)CC2)cc1 16.3%
Cc1[nH]c2ccccc2c1C(=O)/C=C/c1ccccc1 -28.1%
CSc1nsc(SC)c1NC(=O)Nc1ccccc1C 25.9%
O=C(CN1C(=O)NC2(CCc3ccccc32)C1=O)c1ccc(Br)cc1 (centres undefined) 31% [at 10 µM]
COCc1c(C(=O)Nc2cccc(S(=O)(=O)N3CCCCC3)c2)oc2ccccc12 21.3%
CC1CCN(S(=O)(=O)c2ccc(Oc3ccc([N+](=O)[O-])cc3)cc2)CC1 36%
CCOc1ccc(NC(=O)c2cccc3c2C(=O)N(CCOC)C3)cc1 1.21%
COc1cccc(NC(=O)c2ccccc2-c2ccccc2C(=O)O)c1 11.2%
Cc1c(NC(=O)COC(=O)c2ccccc2O)c(=O)n(-c2ccccc2)n1C 15.7%
C[C@@H]1CN([C@H](C)CO)C(=O)Cc2cc(NC(=O)Cc3ccccc3)ccc2O[C@@H]1CN(C)S(C)(=O)=O 14.9%
C[C@H]1CN([C@@H](C)CO)C(=O)Cc2cc(NS(C)(=O)=O)ccc2O[C@@H]1CN(C)Cc1ccc2c(c1)OCO2 1.57%
C[C@H]1CN([C@@H](C)CO)C(=O)Cc2cc(NC(=O)Nc3ccccc3)ccc2O[C@@H]1CN(C)Cc1ccccc1 -36.2%
C[C@@H]1CN([C@H](C)CO)C(=O)Cc2cc(NC(=O)Nc3ccccc3)ccc2O[C@H]1CN(C)Cc1ccccc1 5.21% [at 21 µM]
C[C@H]1CCCCO[C@H](CN(C)Cc2ccc3c(c2)OCO3)[C@@H](C)CN([C@@H](C)CO)C(=O)c2cc(NC(=O)Nc3ccc(C(F)(F)F)cc3)ccc2O1 -95.8%
Cc1ccccc1Cn1cnc2c(nnn2Cc2ccc(F)cc2)c1=O -4.71%
O=C1Nc2c(Br)cc(Br)c3cccc1c23 1.42%
COc1ccc(S(=O)(=O)N(C)C[C@@H]2Oc3ncc(-c4ccccc4)cc3C(=O)N([C@H](C)CO)C[C@@H]2C)cc1 24% [at 21 µM]
COc1ccc(-c2cnc3c(c2)C(=O)N([C@H](C)CO)C[C@H](C)[C@H](CN(C)S(=O)(=O)c2cccs2)O3)cc1 4.64%
C[C@H]1CN([C@@H](C)CO)C(=O)c2cc(-c3cccc(C(=O)N(C)C)c3)cnc2O[C@@H]1CN(C)S(=O)(=O)c1ccc(F)cc1 -3.94%
C[C@@H]1CN([C@@H](C)CO)C(=O)c2cc(C#CCN(C)C)cnc2O[C@@H]1CN(C)S(=O)(=O)c1cn(C)cn1 15.9%
O=C(C[C@H]1C[C@H]2c3cc(NC(=O)C4CCC4)ccc3O[C@H]2[C@H](CO)O1)NCc1ccc(-c2ccccc2)cc1 14%
O=C1c2ccsc2SCCN1Cc1cccc(Cl)c1 -1.83%
Cc1cccc(N2C(=O)C(Cl)=C(N3CCOCC3)C2=O)c1 -2.12%
O=S(=O)(c1cccs1)N1CCCCN2[C@H](CO)[C@H](c3ccc(/C=C/c4ccccc4)cc3)[C@H]2C1 -41.3%
O=C(NC[C@@H]1N[C@@H](CO)[C@H]1c1ccc(C2=CCCCC2)cc1)c1ccc(F)cc1 21.8%
C[C@H](CO)N1C[C@H](C)[C@@H](CN(C)Cc2ccccc2F)Oc2ncc(Br)cc2C1=O 9.64%
O=S(=O)(Nc1ccccc1N1CCCCC1)c1ccc(F)cc1 29.9%
CCCN(CCC)S(=O)(=O)c1ccc(C(=O)Nc2nnc(CSC)o2)cc1 -2.17%
Cc1noc(C)c1S(=O)(=O)Nc1ccc2c(c1)C(=O)N([C@@H](C)CO)C[C@@H](C)[C@@H](CN(C)S(=O)(=O)c1ccccc1)O2 15%
O=S(=O)(C/C(=C/CO)S(=O)(=O)c1ccccc1)c1ccccc1 -51.6%
CCN(C(=O)CN1CCN(c2ccccc2O)CC1)c1c(N)n(Cc2ccccc2)c(=O)[nH]c1=O 1.96%
CO[C@H](CN(C)S(=O)(=O)c1ccc(Cl)cc1)[C@H](C)CN([C@H](C)CO)S(=O)(=O)c1cccc(Cl)c1 43.3% [at 18 µM]
OCC1OC(Oc2c(Br)cc(Br)cc2Br)C(O)C(O)C1O (centres undefined) 15.7%
CCc1ccc(C(=O)CN(C#N)c2nc(C)cc(C)n2)cc1 -61%
COc1ccc(Cn2nnnc2CN(Cc2cc3ccc(C)cc3[nH]c2=O)C2CCCC2)cc1 -14.1%
COc1ccccc1NS(=O)(=O)c1cc(NC(=O)c2[nH]c(C)c(C(C)=O)c2C)ccc1N1CCOCC1 38.3%
CCCCCCNC(=O)O[C@@]12CN(S(=O)(=O)c3ccc(C)cc3)C[C@]1(O)Cn1c(=O)n(CCCCCC)c(=O)n1C2 -18.4%
O=C(O)c1cc(-c2ccc3c(c2)OCO3)nc2ccccc12 -21.2%
O=C(Nc1cccc(Cl)c1)Nc1ccc2c(c1)OCO2 8.19%
COc1ccc(NC(=O)[C@H](Cc2c[nH]c3ccccc23)NC(=O)[C@@H]2Cc3ccccc3CN2)cc1 3.84%
Clc1ccc2nc(COc3ccccc3)[nH]c2c1 35%
C[C@@H]1CN([C@H](C)CO)C(=O)c2cc(NC(=O)CCCCCC(=O)Nc3ccccc3N)ccc2O[C@H]1CN(C)S(=O)(=O)c1ccc(Cl)cc1 12.1%
C[C@H](CO)N1C[C@H](C)[C@@H](CN(C)Cc2ccc(C(F)(F)F)cc2)OCc2cnnn2CCCC1=O -39.1%
COc1ccc(C(NC(=O)c2c(F)c(F)c(F)c(F)c2F)c2ccccc2)cc1 (centres undefined) -107%
CO[C@@H]1CN(C)C(=O)c2ccc(NS(C)(=O)=O)cc2OC[C@@H](C)N(Cc2nccs2)C[C@@H]1C 9.44%
O=C(C[C@@H]1C[C@@H]2c3cc(NC(=O)C4CCC4)ccc3O[C@@H]2[C@@H](CO)O1)NCc1ccc(-c2ccccc2)cc1 16.7% [at 21 µM]
CC1=C(Cl)C2=NS(=O)(=O)CCN2C=C1Cl -15.2%
O=C(c1ccc(Cl)cc1)C(Cn1cncn1)C(Sc1ccccc1)c1ccccc1 (centres undefined) -26% [at 10 µM]
CCCNC(=O)N(C)C[C@H]1Oc2cc(C#CCC(C)C)ccc2S(=O)(=O)N([C@@H](C)CO)C[C@H]1C -22.8%
COc1cc(CCC(=O)Nc2cc(C)cc(C)c2)cc(OC)c1OC 27.5%
Cc1ccc(S(=O)(=O)N(CC2CO2)c2ccccc2[N+](=O)[O-])cc1 (centres undefined) 7.63%
CC(C)c1ccccc1NC(=O)Cn1c(-c2ccccc2Cl)nc2ccccc21 7.14%
O=S(=O)(O)c1nc2ccccc2n1Cc1ccc(Cl)cc1 16% [at 10 µM]
O=S(=O)(c1ccc(N2CCC(c3ccc(Cl)cc3)=N2)cc1)N(CCO)CCO -6.7%
COc1cccc(N2C(=NC(=O)c3ccccc3)SC3CS(=O)(=O)CC32)c1 (centres undefined) -1.74%
CCOC(=O)c1ccc2[nH]c(C)c(CN3CCN(C)CC3)c(=O)c2c1 20.5%
CC(Sc1nnc(N)s1)C(=O)Nc1ccc2c(c1)OCO2 (centres undefined) -0.09%
CCCN(C)C[C@H]1Oc2cc(C#Cc3ccc(OC)cc3)ccc2S(=O)(=O)N([C@@H](C)CO)C[C@H]1C -59.5%
C[C@H](CO)N1C[C@H](C)[C@H](CN(C)C(=O)C2CCCCC2)Oc2cc(-c3ccccc3)ccc2S1(=O)=O -2.64%
Cc1cc(N)c2cc(NC(=O)/C=C/c3ccccc3Cl)ccc2n1 -96.7%
COc1ccc(-c2cn[nH]c2-c2ccc(O)cc2O)cc1 -6.54%
O=C(CCCc1cccs1)NCCc1c[nH]c2ccccc12 13.6%
O=C(CN1C(=O)C2C3CC(C(Br)C3Br)C2C1=O)OCC(=O)c1cccc([N+](=O)[O-])c1 (centres undefined) 20.3%
CC1=C(C(=O)OC(C)(C)C)C(c2ccc3ccccc3c2)NC(=O)N1C (centres undefined) 28.9%
O=C(O)Cn1cc(C(=O)C(F)(F)F)c2ccccc21 -17.3%
O=C(Cn1cc(C(=O)c2cccs2)c2ccccc21)NCC1CCCO1 (centres undefined) 20.3%
Cc1ccc(C(=O)Nc2nc(=O)n(C(=O)CC(C)C)s2)cc1 -21.6%
CN(C)c1ccc(/C=N/N(CCC#N)C2=NS(=O)(=O)c3ccccc32)cc1 30.6%
O=C(COc1ccccc1Cl)Nc1ccc(Cl)cn1 -9.22%
COc1ccccc1C(=O)N1C(CC(=O)Nc2cc(Cl)ccc2C)C(=O)NC2CCCCC21 (centres undefined) 35.7%
